A549 tox: Nrf2 qHTS screen for inhibitors: counterscreen for cytotoxicity | A549 ARE-Fluc cells, CellTiter-Fluor viability, 18-24 h | Potency, µM (titrated, usually from 46 µM), for inactives: top-dose activity change, negative = cytotoxicity, actives largely listed as inhibitors | actives 0.16% (n = 390,000) | AID 504648, 2011; note: % is set by controls: 0 for no effect and ±100 for the full control effect
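Cytotoxicity counterscreen: CellTiter-Fluor fluorescence was measured in A549 ARE_Fluc cells after 18-24 h of compound exposure in a concentration series. The subsequent BugLite luminescent read reports ARE-luciferase activity.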
rTrxR1 inhibitor: qHTS Assay for Inhibitors of Mammalian Selenoprotein Thioredoxin Reductase 1 (TrxR1): qHTS; actives 1% (n = 390,000); Potency, µM (doses to about 114 µM), for the others: top-dose activity change, negative = inhibition, usual class: inhibitors; recombinant rTrxR1, NADPH fluorescence consumption, selenite substrate; Thioredoxin reductase 1, cytoplasmic (Rattus norvegicus), O89049; note: % is set by controls: 0 for no effect and ±100 for the full control effect; nearly all actives have a fitted effect of over 65% in size
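Rat TrxR1 (90 nM in the dispensed reagent) was pre-reduced with 400 uM NADPH for 5 min at room temperature, then incubated with compound for 15 min. After 400 uM selenite was added, NADPH fluorescence (Ex 340/Em 450 nm) was followed for 8 min.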
Nrf2 block: Nrf2 qHTS screen for inhibitors; actives 2.1% (n = 360,000); A549 ARE-Fluc reporter, luciferase luminescence, 18-24 h; Potency, µM (highest dose often 46 µM), inactives show at the highest dose activity change, negative = inhibition, usual class: inhibitors; note: % is set by controls: 0 for no effect and ±100 for the full control effect; nearly all actives have a fitted effect of over 60% in size
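A549 ARE_Fluc cells, 5000/well, 5% FBS OPTI-MEM; compounds in dose-response, 18-24 h at 37 °C/5% CO2; CellTiter-Fluor viability read (Ex 405/Em 525), then BugLite luciferase luminescence = Nrf2 activity.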
Mito fusion yeast: qHTS Assay for Small Molecule Inhibitors of Mitochondrial Division or Activators of Mitochondrial Fusion. Potency, µM (top dose mostly 46.1 µM), without a hit: at the top dose growth rescue (activation), actives largely listed as activators. AID 485298, 2010. S. cerevisiae fusion-defective mutant growth rescue, CellTiterGlo 48 h. actives 0.23% (n = 320,000); note: % of control where 0% means no effect; nearly all actives have a fitted effect of over 45% in size
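Growth-rescue viability read-out: after 48 h at the non-permissive 37C in glycerol/ethanol YPEG, yeast mitochondrial fusion mutants are measured by CellTiterGlo luminescence; compounds (23 nl pinned per well) restoring growth score as division inhibitors or fusion activators.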
IDH1 R132H inh: qHTS for Inhibitors of mutant isocitrate dehydrogenase 1 (IDH1): qHTS; Isocitrate dehydrogenase [NADP] cytoplasmic (Homo sapiens), O75874; IDH1-R132H enzyme, NADPH consumption, diaphorase/resazurin fluorescence; Potency, µM (top dose mostly 76.6 µM), for inactives: at the highest dose activity change, negative = inhibition, hits mostly inhibitors; actives 0.093% (n = 390,000); note: % is set by controls: 0 for no effect and ±100 for the full control effect; nearly all actives have a fitted effect of over 65% in size
Target sequence (O75874 whole entry R132H, stated change not applied): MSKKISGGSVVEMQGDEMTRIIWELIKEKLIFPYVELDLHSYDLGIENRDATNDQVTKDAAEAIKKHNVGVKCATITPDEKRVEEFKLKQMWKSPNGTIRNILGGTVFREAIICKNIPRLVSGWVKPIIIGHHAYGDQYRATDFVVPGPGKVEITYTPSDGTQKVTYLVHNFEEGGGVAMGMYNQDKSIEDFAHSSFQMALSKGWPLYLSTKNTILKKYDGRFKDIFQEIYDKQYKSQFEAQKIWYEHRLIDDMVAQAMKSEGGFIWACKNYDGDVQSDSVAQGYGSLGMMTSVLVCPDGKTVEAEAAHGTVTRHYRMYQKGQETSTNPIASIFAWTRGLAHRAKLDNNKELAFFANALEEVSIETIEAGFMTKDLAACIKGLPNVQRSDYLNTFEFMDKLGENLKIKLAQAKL
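IDH1-R132H (0.5 ug/mL) preincubated 30 min with compound, then NADPH (0.016 mM) and alpha-KG (2 mM) added; 80 min at RT, pH 7.5. Remaining NADPH coupled via diaphorase/resazurin to fluorescence (540/590 nm); concentration-response curves normalized to no-enzyme control.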
TrxR1 substrate: qHTS Assay for Substrates of Mammalian Selenoprotein Thioredoxin Reductase 1 (TrxR1): qHTS; Thioredoxin reductase 1, cytoplasmic (Rattus norvegicus), O89049; actives 0.01% (n = 390,000); Potency, µM (highest dose often 114 µM), for inactives: at the highest dose activity change, negative = substrate turnover; purified TrxR1 substrate turnover, NADPH consumption readout; note: % is set by controls: 0 for no effect and ±100 for the full control effect; nearly all actives have a fitted effect of over 50% in size
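Rat TrxR1, dispensed at 90 nM, was prereduced with 400 uM NADPH (final) for 5 min at ~22 deg C, then incubated with compound 15 min before 400 uM selenite. A first-read NADPH fluorescence drop versus no-compound background flagged substrates.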
Numbers without * were called inactive; ? = inconclusive; / = not tested or not shown; ! = a repeat was not active; [ ] = remark or other dose. Compounds with a hit are over-represented: about 3.1% of the library has one in this group of screens. Calls come from the whole dose curve; as a rule, active = well fitted curve in the direction sought with a large enough effect; inconclusive = small, poorly fitted or top-dose-only effect, or another doubt; inactive = no such curve, though single readings can be large; an effect the other way counts as inactive or inconclusive. Potency is the fitted concentration of half-maximal effect.

SMILES | A549 tox | rTrxR1 inhibitor | Nrf2 block | Mito fusion yeast | IDH1 R132H inh | TrxR1 substrate
O=c1cccc2n1CC1CC2CN(Cc2cccc(Cl)c2Cl)C1 (configuration not stated) | -4% | 4% | 21µM* | 5% | 4% | 5%
C=CCN(C1=NCCN1)c1c(Cl)cccc1Cl | / | -4%[57.1 µM] | / | 4% | / | 1%[57.1 µM]
Cc1ccc(CNCc2c(C(=O)O)n(Cc3ccccc3C)c3cc(C)ccc23)cc1 | 0% | 3% | ? | / | 10% | -3%
CC(C)(O)[C@@H]1C2OC(=O)[C@@H]1[C@]1(O)C[C@H]3O[C@]34C(=O)O[C@H]2[C@]14C (tested in a mixture with another compound) | / | 19%[57.1 µM] | / | -4% | / | 9%[57.1 µM]
COc1cccc(N2C(=O)NC(=O)/C(=C/c3ccc4c(c3)Cc3ccccc3-4)C2=O)c1 | 6% | 14µM* | 5% | -7% | -5% | 14%
Cn1c(O)c(/C=C2\C=Nc3ccccc32)c(=O)n(C)c1=O | 3% | -8% | 0% | -1% | -3% | 0%
Nc1c(C(=O)OC2CCCCC2)c2nc3ccccc3nc2n1CC1CCCO1 (configuration not stated) | -19% | -33% | 23µM* | 17% | 6% | 480%
COc1c(C=C2C(=O)NC(=O)NC2=O)c(CCN(C)C(=O)c2ccccc2)cc2c1OCO2 | -1% | 18µM* | -4% | 4% | 19% | -1%
CCN(CC)c1ccc(/C=C2\C(=O)NC(=S)N(c3ccc(OC)cc3OC)C2=O)o1 | 13µM* | -30%[57.1 µM] | -20% | / | 1% | -8%[57.1 µM]
O=C(Nc1nccs1)C(Cl)(Cl)Cl | 3% | 18%[57.1 µM] | -4% | ? | 11% | 9%[57.1 µM]
O=C(c1ccco1)N1CCN(C(=O)c2ccc(COc3ccc(Cl)cc3Cl)o2)CC1 | -25% | 7.1µM* | 26µM* | / | -10% | -3%[57.1 µM]
Oc1c(Cl)c(Cl)c(Cl)c(Cl)c1Cl | -1% | -18% | 23µM* | / | -5% | -9%
c1ccc(CCN2CCCC2)cc1 | / | 14% | / | / | / | 7%
CC(c1nccs1)N(C)C(=O)c1cn(Cc2cccc3ccccc23)nn1 (configuration not stated) | 1% | 2% | ? | 7% | -8% | -6%
Fc1ccc(C[n+]2c(-c3ccccc3)cc(-c3ccccc3)cc2-c2ccccc2)cc1 | ? | -14% | 18µM* | -1% | -1% | 19%
C[Se]C[C@H](N)C(=O)O | / | ? | / | ? | / | 10%[57.1 µM]
Cc1ccc(C(=O)COC(=O)c2cccc(NC(=O)c3ccc(Br)cc3)c2)cc1 | -7% | 5% | ? | / | -22% | 2%
Cc1ccc(C(=O)c2cn(CC(=O)Nc3ccc(C(C)C)cc3)c3nc(C)ccc3c2=O)cc1 | 9% | 31% | 18% | / | 2% | 2%
COC(=O)C1=C(c2ccc(F)cc2OCc2ccccc2)C[C@@H]2CC[C@H]1N2C(=O)NCc1ccc(OC)cc1 | -17% | 13% | ? | ? | 5% | -3%
CCOc1ccc(-c2cc(C)[n+](CCc3ccc(OC)c(OC)c3)c(-c3ccc(OCC)cc3)c2)cc1 | -10% | 17%[57.1 µM] | ? | -8% | -10% | 10%[57.1 µM]
Cc1c(P(=S)(c2ccccc2)c2ccccc2)[n+]2ccccc2n1CCCc1ccccc1 | -14% | / | ? | / | / | /
CCCc1nc2ccc(Br)cc2c(=O)n1-c1ccc([N+](=O)[O-])c(C(F)(F)F)c1 | -23% | -15% | 21µM* | -4% | -6% | -16%
Cc1ccc(C)c(S(=O)(=O)c2nnn3c2nc(N2CCCC2)c2sccc23)c1 | 3% | 3% | ? | / | 3% | -2%
C1=C(c2c[nH]c3ccccc23)CCN(Cc2ccccc2)C1 | -6% | 12% | 6.5µM* | -16% | 10% | 0%
Cc1ccc(-n2c(-c3nn(C)c(C)c3Cl)n[nH]c2=S)cc1 | -1% | 40µM* | 6% | 6% | 3% | -11%
SMILES | A549 tox | rTrxR1 inhibitor | Nrf2 block | Mito fusion yeast | IDH1 R132H inh | TrxR1 substrate
CCc1nn(CC(=O)N2CCN(Cc3ccc4c(c3)OCO4)CC2)c(=O)c2cc3occc3n12 | -11% | -18% | ? | -1% | 0% | -13%
Cc1ccc(C)c(NP(=O)(Oc2ccccc2)Oc2ccccc2)c1 | ? | 14% | 21µM* | -1% | -1% | -5%
COc1ccc(CN2C(=O)NC(=O)/C(=C/c3ccc([N+](=O)[O-])s3)C2=O)cc1 | -20% | 40µM* | -20% | 5% | -4% | -5%
CN(N=O)c1ccc(O)c(O)c1 | / | 0.95µM* | / | ? | / | -6%[57.1 µM]
O=c1cccc2n1CC1CC2CN(Cc2c(F)cccc2Cl)C1 (configuration not stated) | -1% | -6% | -6% | 9% | 4% | -4%
O=[N+]([O-])c1ccccc1-c1cc(-c2ccccc2)cc(-c2ccccc2)[n+]1Cc1ccccc1Cl | ? | -12% | 21µM* | 2% | -11% | -6%
CN(C)[C@@H]1C(=O)C(C(N)=O)=C(O)[C@@]2(O)C(=O)C3=C(O)c4c(O)cccc4[C@@](C)(O)[C@H]3[C@H](O)[C@@H]12 | -10% | 35µM*! | -3% | -1% | 11% | 1%
CCOC(=O)C1CCCN(c2ccc([N+](=O)[O-])c3nonc23)C1 (configuration not stated) | 18µM* | -6% | -27% | -1% | -16% | -6%
COC(=O)C1=C(c2ccc(F)cc2F)C[C@@H]2CC[C@H]1N2C(=O)NC1CCCCC1 | -4% | 12%[57.1 µM] | 6% | -3% | 6% | 3%
